Source: PubChem
Rows were chosen to be rich in hits. Some 10% of all compounds tested hit in one or more screens of this group.
LMNA splice mod = modulators of lamin A splicing; HeLa LMNA splicing GFP/RFP minigene ratio, 48 h; Potency, µM (highest dose often 46.1 µM), for the others: top-dose ratio change, negative = inhibition, most hits filed as inhibitors; hit rate 0.01% among 200,000; AID 1487; active means well fitted inhibition curve with a large enough effect in the signal ratio, with a control signal flat, not every such curve was filed as active; inconclusive means small, poorly fitted or top-dose-only effect, or effect the other way, or a change in a side signal; the % refers to the signal ratio; further: potency means the concentration at half of the fitted maximal effect
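Read-out is the ratio of GFP to DsRed2 object intensity, acquired by 488 nm laser-scanning cytometry on HeLa lamin A-EGFP minigene reporter cells. Compound incubation 48 hrs at 37 °C in Opti-MEM with 2% FBS; DMSO 0.5% final.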
IMPase cell inh = membrane-permeable compound that blocks inositol monophosphatase; P97697; inhibition (IP1 accumulation), % at 46.1 µM; 120,000 tested, under 10 active; CHO-M1 cells, IP1 accumulation, HTRF TR-FRET ratio; AID 901; active means well fitted curve in the direction sought with a large enough effect in the signal ratio, not every such curve was filed as active; inconclusive means small, poorly fitted or top-dose-only effect, or a change in a side signal; inactive means no such curve, though single readings can be large or run the other way; the % refers to the signal ratio;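 further: cells stimulated with carbachol in lithium chloride buffer; plate controls were DMSO basal wells for no effect and reference inhibitor wells for full effect; higher means more IMPase inhibition seen as more IP1 and lower FRET ratio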
Target sequence (P97697 whole entry, looked up): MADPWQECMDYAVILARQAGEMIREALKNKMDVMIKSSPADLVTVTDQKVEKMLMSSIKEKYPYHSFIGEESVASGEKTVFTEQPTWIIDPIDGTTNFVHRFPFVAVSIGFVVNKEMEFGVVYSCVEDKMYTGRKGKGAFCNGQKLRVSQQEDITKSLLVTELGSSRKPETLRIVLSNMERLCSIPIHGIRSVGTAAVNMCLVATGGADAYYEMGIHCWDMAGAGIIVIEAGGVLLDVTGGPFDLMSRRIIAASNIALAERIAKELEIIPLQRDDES
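In this qHTS, compounds (final up to 46 uM) act on CHO-M1 cells that are then activated through the M1 receptor with carbachol, in pH 7.4 buffer containing 50 mM LiCl, for 30 min. IP1 accumulation is quantified by the IP-One immunoassay.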
Luc counter = Kinase-Glo luciferase inhibition (counter-screen); Q27757; Kinase-Glo luciferase, ATP luminescence, 8 min; Potency, µM (titrated, usually from 38.3 µM), for inactives: top-dose activity change, negative = inhibition, hits mostly inhibitors; hit rate 0.28% among 200,000; AID 1379; active means well fitted inhibition curve with a large enough effect; inconclusive means small, poorly fitted or top-dose-only effect; further: potency means the concentration at half of the fitted maximal effect; nearly all actives have a fitted effect of over 60% in size
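Compounds were added to a substrate mix at pH 7.2 (50 mM imidazole, 10 uM ATP, within the enzyme's linear range), followed by Kinase-Glo detection reagent; luminescence was measured after 8 minutes at ambient temperature.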
PNC assembly inh = blocks assembly of the perinucleolar compartment. PC3M PTB-GFP, PNC prevalence imaging, 16 h; stronger effect = lower value. activity change (PNC), negative = inhibition, % at 10 µM. hit rate 3.1% among 140,000. AID 2417;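 active means readout at or below -70, meaning at least 70% loss of cells showing the perinucleolar compartment, a nuclear body marking cancer cells; inconclusive means readout between -30 and a set limit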;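 further: plate controls were DMSO wells for no effect and camptothecin positive control wells for full effect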
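Compounds are pinned in duplicate onto adhered PC3M cells stably expressing GFP-tagged PTB and incubated 16 h at 37 C. Cells are then fixed, nuclei stained with Hoechst, and PNC-positive cells counted.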
HPGD inh = HPGD (human) dehydrogenase inhibition; P15428; purified HPGD, NADH fluorescence kinetic, PGE2 substrate; Potency, µM, inactives show at the top dose activity change, negative = inhibition, actives largely listed as inhibitors; hit rate 4.3% among 150,000; AID 894; further: potency means the concentration at half of the fitted maximal effect
Target sequence (P15428 whole entry, looked up): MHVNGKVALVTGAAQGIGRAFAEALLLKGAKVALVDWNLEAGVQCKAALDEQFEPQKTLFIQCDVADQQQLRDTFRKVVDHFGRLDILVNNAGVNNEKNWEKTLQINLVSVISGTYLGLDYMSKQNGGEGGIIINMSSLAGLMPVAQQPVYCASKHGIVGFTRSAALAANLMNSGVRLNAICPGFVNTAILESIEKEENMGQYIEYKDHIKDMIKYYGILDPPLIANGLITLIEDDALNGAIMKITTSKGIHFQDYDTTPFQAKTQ
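NADH formation kinetics: reaction with 30 uM PGE2 and 1 mM NAD+ (final), 20 nM enzyme, Tris-HCl pH 8 with Tween 20, after 15 min compound preincubation at room temperature. Fluorescence change, last versus first of five reads.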
ALDH1A1 inh = blocks purified human ALDH1A1 activity; P00352; Purified ALDH1A1, NADH fluorescence, propionaldehyde substrate; Potency, µM (titrated, usually from 75.3 µM), inactives show top-dose activity, negative = inhibition, hits mostly inhibitors; hit rate 7.3% among 220,000;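 further: potency means the concentration at half of the fitted maximal effect; plate controls were no enzyme wells and a reference inhibitor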
The depositor's hits bear a star; i = inactive; ? = inconclusive; nt = not tested or not shown; [ ] = remark or other dose. Unless noted, the call rests on the fitted dose curve; in most records, active means well fitted inhibition curve with a large enough effect (not every such curve was filed as active); inconclusive means small, poorly fitted or top-dose-only effect, or another doubt; inactive means no such curve, though single readings can be large or run the other way. Unless noted, on the % scale 0 is the no-effect control and ±100 the full control effect.

SMILES | LMNA splice mod | IMPase cell inh | Luc counter | PNC assembly inh | HPGD inh | ALDH1A1 inh
CC(=O)c1cccc(S(=O)(=O)NCC(c2ccco2)N2CCCCC2)c1 (stereo not given) | -2% | ? | 3% | 34 | -17% | 11µM*
CN(C)CC[C@@H](C(=O)C(C)(C)C)c1ccccn1 | nt | nt | 1%[7.66 µM] | nt | -2% | -2%[13.5 µM]
C=CCC(C)(O)c1cccc(Br)c1 (stereo not given) | nt | nt | 0% | nt | -2% | 13%
CC(=O)Nc1ccc(NC(=O)Cn2cnc3c(cnn3C(C)(C)C)c2=O)cc1 | -6% | -9 | -3% | ? | 1% | 16µM*
O=C(Cn1nnc(-c2ccc(Cl)cc2)n1)NCCC1=CCCCC1 | -5% | 6 | -1% | 0 | -1% | -6%
Nc1nc(Nc2ccc(Cl)cc2)nc2ccccc12 | -3% | 3 | 14µM* | ? | ? | ?
O=C(NCc1ccco1)c1scc2c1OCCO2 | 4% | -2 | -10% | -24 | -29% | 22µM*
COc1cc(SC)ccc1C(=O)N1CCN(c2ccccc2)CC1 | -9%[46 µM] | nt | -1% | nt | nt | -5%
Cc1ccc(C)c(NC(=S)NNC(=O)c2csc(C(C)C)c2)c1 | ? | 3 | 1% | -119* | -10% | 13µM*
CCN(CC)S(=O)(=O)c1ccc2nnn(OCC(=O)Nc3cccc(C#N)c3)c2c1 | 4% | -7 | 2% | -24 | -7% | 14µM*
Cc1ccccc1OCC(=O)O/N=C(\N)Cc1cccs1 | 7%[0.0737 µM] | 5 | 0% | 70 | -15% | 7.1µM*
C[C@@H]1OC2C3=C(C(=O)[C@H]4O[C@@H]4[C@H]3O)[C@@H]1[C@H]1[C@H](C)OC=C3[C@H](O)[C@H]4O[C@H]4/C(=N\OCc4ccccc4)[C@@]321 | nt | nt | nt | nt | nt | -1%[13.5 µM]
NC(=O)c1ccc(-n2nnnc2SCc2ccc(F)cc2)cc1 | 14% | 1 | 3% | -26 | -14% | -6%
CSc1ccc(S(=O)(=O)Nc2ccc(S(=O)(=O)Nc3ccc(C)cc3)cc2)cc1 | -6% | -11 | 2% | 19 | -6% | 8.9µM*
CC1(C)CC(=O)c2sc(NC(=O)c3cccs3)nc2C1 | -9% | -12 | ? | -10 | -8% | 16µM*
CCCCCCC1=Cc2cc(OC)c(OC)cc2C(C2(C(=O)OCC)CCCC2=O)O1 (stereo not given) | nt | nt | nt | nt | nt | 4%[13.5 µM]
CN(CCOC(=O)/C=C/c1ccco1)Cc1ccccc1 | 2%[46 µM] | nt | -4% | nt | nt | 22µM*
Cc1cc(C)cc(NC(=O)CSc2nc(=O)[nH]c3c2CCC3)c1 | 14%[46 µM] | nt | nt | nt | nt | nt
O=C(O)[C@H](CCc1ccccc1)N1C(=O)c2ccccc2C1=O | nt | nt | -3%[7.66 µM] | nt | -7% | -10%[13.5 µM]
Cc1ccc(-c2noc(CCC(=O)NCc3ccco3)n2)cc1 | 14% | -3 | -3% | 22 | 28µM* | ?
CCOC(=O)CSc1nc2ccc(S(=O)(=O)N3CCOCC3)cc2[nH]1 | -2% | -6 | -3% | 35 | -7% | -12%
Cc1cc(C(F)F)n2ncc(C(=O)N3CCc4ccccc4C3)c2n1 | -8% | 6 | 0% | -22 | 22µM* | ?
CCN(CC)CCN1C(=O)C(O)=C(C(C)=O)C1c1ccc(OC)c(OC)c1 (stereo not given) | -2% | 1 | -5% | 32 | -18% | 18µM*
CN(c1nc2c(c(=O)n(C)c(=O)n2C)n1CC(=O)c1ccccc1)C1CCCCC1 | 8% | 12 | 3% | 26 | -8% | 28µM*
O=c1c2cnn(-c3ccccc3)c2ncn1Cc1cccc(Cl)c1 | -2% | 7 | -1% | -108* | -8% | 1%
SMILES | LMNA splice mod | IMPase cell inh | Luc counter | PNC assembly inh | HPGD inh | ALDH1A1 inh
COc1ccc([C@H]2c3cc(OC)c(OC)cc3C[C@@H](C)[C@@H]2C)cc1OC | nt | nt | 3% | nt | -2% | 7%
Cc1ccccc1OCc1nc2ccccc2[nH]1 | nt | nt | 13µM* | nt | nt | -1%
Nc1nc(N)nc(CCCc2nc(N)nc(N)n2)n1 | nt | nt | -2%[7.66 µM] | nt | -2% | 3%[13.5 µM]
CC(=O)OCC(=O)N1CCN(c2ccc([N+](=O)[O-])cc2)CC1 | -2% | -1 | 3% | 0 | -8% | ?
Cn1cc(-c2nc3cnc(Oc4cccc(Cl)c4)nc3n(C3CC3)c2=O)c2ccccc21 | 7% | nt | nt | nt | nt | 9%
C=CC#CC[N+]1(CC#Cc2ccccc2)CCOCC1 | 6% | nt | -1% | -14 | 25µM* | ?
O=C(Nc1ccccc1N1CCCCC1)c1ccc(-c2ccc(Cl)cc2)o1 | ? | nt | -2% | -82* | ? | i
O=C(Cc1n[nH]c(=O)c2ccccc12)OCC(=O)c1ccc2c(c1)OCCO2 | ? | 5 | 0% | -102* | -22% | -11%
NS(=O)(=O)c1ccc(NC(=S)Nc2ccc(C(=O)N3CCCCC3)cc2)cc1 | nt | nt | nt | nt | nt | 18µM*
Cc1ccc(-n2cnnn2)cc1S(N)(=O)=O | 1%[46 µM] | nt | nt | nt | nt | nt
CCCCC(=O)NC(NC(=S)N1CCOCC1)C(Cl)(Cl)Cl (stereo not given) | 2% | 5 | -4% | ? | -14% | 11µM*
CC(C)CCNC(=O)c1cc(Sc2ccc(F)cc2F)nc2ccccc12 | -3%[46 µM] | nt | nt | nt | nt | nt
COc1ccc(-c2nn3c(COc4ccccc4)nnc3s2)cc1OC | 3% | 9 | 1% | ? | ? | ?
CC1(C)Cc2c(sc3[nH]c(=S)n(Cc4ccco4)c(=O)c23)CO1 | ? | -21 | -5% | -9 | 22µM* | 5µM*
COc1cccc(-n2c(=O)c3c(C)c(C(=O)N(C)C)sc3n(Cc3ccc(F)cc3Cl)c2=O)c1 | 18%[46 µM] | nt | nt | nt | nt | nt
O=C(CN1C(=O)C2CC=CCC2C1=O)NCc1cccs1 (stereo not given) | 2%[46 µM] | nt | 0% | nt | nt | 28µM*
O=C(c1cccnc1)N1CCN(C(=O)c2ccco2)CC1 | -3% | 0 | 3% | -100* | -19% | 1%
O=C(NCc1cccnc1)c1ccc(-c2cc(Cl)ccc2Cl)o1 | nt | nt | 5% | nt | nt | 7.1µM*
CC(Oc1ccccc1)C(=O)Nc1cccc(F)c1 (stereo not given) | 1% | 11 | -1% | 33 | -4% | -3%
O=C(c1ccncc1)N1CCC[C@@]2(CCN(Cc3ccccc3)C2)C1 | nt | nt | 0% | nt | -4% | 4%
Nc1nnc(SCC(=O)c2ccc3ccccc3c2)s1 | 5% | -6 | -2% | 16 | 22µM* | 8.9µM*
COC(=O)c1sccc1NC(=O)CC1C(=O)NCCN1C(=O)c1ccc(N(C)C)cc1 (stereo not given) | nt | nt | nt | nt | nt | 10µM*
